Experimental findings from paper PMC7156710, “The Sox2 transcription factor binds RNA” are described below.

Common to all, as to assay: fluorescence anisotropy; 10 mM Tris-HEPES pH 7.5, 8% Ficoll, 0.05% NP-40, 135 mM KCl, 15 mM NaCl, 1 mM DTT, 0.1 mg/mL BSA; 2 nM DNA or 3 nM RNA; low values mean tight binding
What all share (conditions): protein: recombinant; tags: N-terminal His6 and thrombin site, not removed; label: 3' fluorescein; hairpin; structured_RNA
Background: In fluorescence polarisation assays a small probe gives low polarisation when free and higher when bound to something large.

The target in experiment [1] is Sox2-HMG (His6 retained) Q61A (Homo sapiens, UniProt P48431 38-121, Q61A). Put shortly:
(§1)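 Dissociation constants, fit in Kaleidagraph, are reported relative to wild type as a mutant-to-wild-type ratio. They come from polarization readings on a CLARIOstar after alanine-substituted Sox2-HMG domains, made by site-directed mutagenesis and Ni-NTA purified with the His6 tag retained, were titrated against 2 nM fluorescein-labeled DNA or 3 nM fluorescein-labeled RNA. Binding took place in Tris-HEPES pH 7.5 buffer for at least 1 h, and titrations were done in triplicate with three reads each.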

Experiment [2] has as its target Sox2-HMG (His6 retained) R88A (Homo sapiens, UniProt P48431 38-121, R88A). A digest of the protocol:
as §1

For experiment [3], the target named is Sox2-HMG (His6 retained) K73A (Homo sapiens, UniProt P48431 38-121, K73A). A digest of the protocol: as §1
The target of experiment [4] is Sox2-HMG (His6 retained) E86A (Homo sapiens, UniProt P48431 38-121, E86A). A digest of the protocol:
as §1

Experiment [5] concerns the target Sox2-HMG (His6 retained) R53A (Homo sapiens, UniProt P48431 38-121, R53A). Put shortly:
as §1

Experiment [6] has as its target Sox2-HMG (His6 retained) R113A (Homo sapiens, UniProt P48431 38-121, R113A). A digest of the protocol: as §1
The target in experiment [7] is Sox2-HMG (His6 retained) T85A (Homo sapiens, UniProt P48431 38-121, T85A). Put shortly: as §1
In experiment [8] the target is Sox2-HMG (His6 retained) M49A (Homo sapiens, UniProt P48431 38-121, M49A). Put shortly:
as §1

Experiment [9] deals with Sox2-HMG (His6 retained) R56A (Homo sapiens, UniProt P48431 38-121, R56A). A digest of the protocol: as §1
In experiment [10] the target is Sox2-HMG (His6 retained) K80A (Homo sapiens, UniProt P48431 38-121, K80A). Put shortly: as §1
In experiment [11] the target is Sox2-HMG (His6 retained) Y110A (Homo sapiens, UniProt P48431 38-121, Y110A). Put shortly:
as §1

In experiment [12] the target is Sox2-HMG (His6 retained) K103A (Homo sapiens, UniProt P48431 38-121, K103A). Put shortly: as §1
In experiment [13] the target is Sox2-HMG (His6 retained) K109A (Homo sapiens, UniProt P48431 38-121, K109A). A digest of the protocol: as §1
Experiment [14] deals with Sox2-HMG (His6 retained) R43A (Homo sapiens, UniProt P48431 38-121, R43A). Put shortly:
as §1

The target in experiment [15] is Sox2-HMG (His6 retained) R57A (Homo sapiens, UniProt P48431 38-121, R57A). A digest of the protocol: as §1
The target in experiment [16] is Sox2-HMG (His6 retained) R98A (Homo sapiens, UniProt P48431 38-121, R98A). Put shortly:
as §1

The target of experiment [17] is Sox2-HMG (His6 retained) N68A (Homo sapiens, UniProt P48431 38-121, N68A). A digest of the protocol:
as §1

In experiment [18] the target is Sox2-HMG (His6 retained) P112A (Homo sapiens, UniProt P48431 38-121, P112A). Put shortly: as §1
Experiment [19] concerns the target Sox2-HMG (His6 retained) N46A (Homo sapiens, UniProt P48431 38-121, N46A). Put shortly: as §1
The target of experiment [20] is Sox2-HMG (His6 retained) K65A (Homo sapiens, UniProt P48431 38-121, K65A). Put shortly: as §1
Experiment [21] concerns the target Sox2-HMG (His6 retained) H101A (Homo sapiens, UniProt P48431 38-121, H101A). Put shortly: as §1
Experiment [22] deals with Sox2-HMG (His6 retained) P64A (Homo sapiens, UniProt P48431 38-121, P64A). Put shortly:
as §1

In experiment [23] the target is Sox2-HMG (His6 retained) M66A (Homo sapiens, UniProt P48431 38-121, M66A). A digest of the protocol: as §1
Experiment [24] concerns the target Sox2-HMG (His6 retained) H105A (Homo sapiens, UniProt P48431 38-121, H105A). Put shortly: as §1

Sox2-HMG (His6 retained) H105A, sequence (P48431 other isoform, or with tags, fused parts or gaps H105A | H105A H105A): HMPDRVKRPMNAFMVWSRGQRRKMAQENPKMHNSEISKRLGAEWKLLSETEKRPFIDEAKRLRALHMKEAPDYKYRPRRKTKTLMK
Sox2-HMG (His6 retained) Q61A, sequence (P48431 other isoform, or with tags, fused parts or gaps Q61A | Q61A Q61A): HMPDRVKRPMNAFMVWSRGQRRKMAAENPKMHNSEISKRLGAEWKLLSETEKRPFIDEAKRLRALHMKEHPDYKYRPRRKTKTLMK
Sox2-HMG (His6 retained) K73A, sequence (P48431 other isoform, or with tags, fused parts or gaps K73A | K73A K73A): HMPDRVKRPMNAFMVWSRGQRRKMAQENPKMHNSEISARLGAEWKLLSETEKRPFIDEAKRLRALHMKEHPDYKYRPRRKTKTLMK
Sox2-HMG (His6 retained) T85A, sequence (P48431 other isoform, or with tags, fused parts or gaps T85A | T85A T85A): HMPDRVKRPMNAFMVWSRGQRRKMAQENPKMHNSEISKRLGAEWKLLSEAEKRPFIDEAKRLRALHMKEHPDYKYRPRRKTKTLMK
Sox2-HMG (His6 retained) M49A, sequence (P48431 other isoform, or with tags, fused parts or gaps M49A | M49A M49A): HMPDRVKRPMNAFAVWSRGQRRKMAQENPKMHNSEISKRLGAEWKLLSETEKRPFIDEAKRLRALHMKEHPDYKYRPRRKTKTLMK
Sox2-HMG (His6 retained) N68A, sequence (P48431 other isoform, or with tags, fused parts or gaps N68A | N68A N68A): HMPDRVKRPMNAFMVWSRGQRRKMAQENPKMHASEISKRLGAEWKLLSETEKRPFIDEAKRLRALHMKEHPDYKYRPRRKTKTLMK
Sox2-HMG (His6 retained) R98A, sequence (P48431 other isoform, or with tags, fused parts or gaps R98A | R98A R98A): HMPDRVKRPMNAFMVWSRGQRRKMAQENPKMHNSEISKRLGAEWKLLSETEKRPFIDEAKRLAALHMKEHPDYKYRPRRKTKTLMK
Sox2-HMG (His6 retained) P64A, sequence (P48431 other isoform, or with tags, fused parts or gaps P64A | P64A P64A): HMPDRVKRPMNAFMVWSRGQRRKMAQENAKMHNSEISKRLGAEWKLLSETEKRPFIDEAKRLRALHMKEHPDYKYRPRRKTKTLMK
Sox2-HMG (His6 retained) E86A, sequence (P48431 other isoform, or with tags, fused parts or gaps E86A | E86A E86A): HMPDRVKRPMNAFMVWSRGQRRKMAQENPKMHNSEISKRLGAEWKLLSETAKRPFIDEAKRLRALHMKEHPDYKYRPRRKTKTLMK
Sox2-HMG (His6 retained) R53A, sequence (P48431 other isoform, or with tags, fused parts or gaps R53A | R53A R53A): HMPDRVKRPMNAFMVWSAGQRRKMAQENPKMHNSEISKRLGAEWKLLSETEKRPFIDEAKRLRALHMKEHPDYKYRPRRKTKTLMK
Sox2-HMG (His6 retained) M66A, sequence (P48431 other isoform, or with tags, fused parts or gaps M66A | M66A M66A): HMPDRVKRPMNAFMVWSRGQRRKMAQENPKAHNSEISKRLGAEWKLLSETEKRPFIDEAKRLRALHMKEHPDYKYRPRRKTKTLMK
Sox2-HMG (His6 retained) K80A, sequence (P48431 other isoform, or with tags, fused parts or gaps K80A | K80A K80A): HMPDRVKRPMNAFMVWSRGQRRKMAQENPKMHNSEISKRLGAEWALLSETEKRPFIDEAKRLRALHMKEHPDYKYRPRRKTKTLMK
Sox2-HMG (His6 retained) R88A, sequence (P48431 other isoform, or with tags, fused parts or gaps R88A | R88A R88A): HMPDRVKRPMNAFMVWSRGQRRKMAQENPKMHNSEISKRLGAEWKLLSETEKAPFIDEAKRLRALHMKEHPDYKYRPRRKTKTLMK
Sox2-HMG (His6 retained) P112A, sequence (P48431 other isoform, or with tags, fused parts or gaps P112A | P112A P112A): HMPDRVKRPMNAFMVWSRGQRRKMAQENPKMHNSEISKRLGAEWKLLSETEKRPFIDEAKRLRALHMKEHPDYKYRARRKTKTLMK
Sox2-HMG (His6 retained) R57A, sequence (P48431 other isoform, or with tags, fused parts or gaps R57A | R57A R57A): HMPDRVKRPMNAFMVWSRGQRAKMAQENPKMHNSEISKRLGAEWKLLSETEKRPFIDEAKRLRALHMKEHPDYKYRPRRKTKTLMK
Sox2-HMG (His6 retained) K65A, sequence (P48431 other isoform, or with tags, fused parts or gaps K65A | K65A K65A): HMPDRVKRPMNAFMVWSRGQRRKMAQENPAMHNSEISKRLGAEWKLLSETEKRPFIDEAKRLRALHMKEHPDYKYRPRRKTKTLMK
Sox2-HMG (His6 retained) K103A, sequence (P48431 other isoform, or with tags, fused parts or gaps K103A | K103A K103A): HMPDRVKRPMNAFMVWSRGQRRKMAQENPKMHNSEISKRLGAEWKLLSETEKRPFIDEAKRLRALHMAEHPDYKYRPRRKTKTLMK
Sox2-HMG (His6 retained) R43A, sequence (P48431 other isoform, or with tags, fused parts or gaps R43A | R43A R43A): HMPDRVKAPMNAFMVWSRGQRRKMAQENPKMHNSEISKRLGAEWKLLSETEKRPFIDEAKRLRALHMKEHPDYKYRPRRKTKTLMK
Sox2-HMG (His6 retained) R56A, sequence (P48431 other isoform, or with tags, fused parts or gaps R56A | R56A R56A): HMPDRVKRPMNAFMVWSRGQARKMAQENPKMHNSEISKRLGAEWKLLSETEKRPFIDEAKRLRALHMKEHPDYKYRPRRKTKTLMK
Sox2-HMG (His6 retained) K109A, sequence (P48431 other isoform, or with tags, fused parts or gaps K109A | K109A K109A): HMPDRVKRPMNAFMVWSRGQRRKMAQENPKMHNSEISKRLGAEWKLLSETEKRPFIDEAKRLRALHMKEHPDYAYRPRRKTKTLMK
Sox2-HMG (His6 retained) Y110A, sequence (P48431 other isoform, or with tags, fused parts or gaps Y110A | Y110A Y110A): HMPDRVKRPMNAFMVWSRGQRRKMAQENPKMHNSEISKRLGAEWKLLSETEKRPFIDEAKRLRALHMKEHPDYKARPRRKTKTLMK
Sox2-HMG (His6 retained) R113A, sequence (P48431 other isoform, or with tags, fused parts or gaps R113A | R113A R113A): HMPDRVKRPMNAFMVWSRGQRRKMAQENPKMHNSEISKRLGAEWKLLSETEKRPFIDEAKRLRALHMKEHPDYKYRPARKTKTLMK
Sox2-HMG (His6 retained) N46A, sequence (P48431 other isoform, or with tags, fused parts or gaps N46A | N46A N46A): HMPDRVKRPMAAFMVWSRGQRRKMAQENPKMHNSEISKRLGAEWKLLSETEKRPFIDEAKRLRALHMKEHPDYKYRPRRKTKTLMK
Sox2-HMG (His6 retained) H101A, sequence (P48431 other isoform, or with tags, fused parts or gaps H101A | H101A H101A): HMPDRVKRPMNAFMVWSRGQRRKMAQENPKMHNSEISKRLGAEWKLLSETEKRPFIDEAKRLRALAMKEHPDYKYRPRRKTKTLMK

As for GGUCUUAAGGUGCGGGCGAAAGUCUGUACCUCUGGGACC, the binding signal in [1] is 0.8 ± 0.5 Kd(mutant)/Kd(WT); in experiment [2] it was 0.7 ± 0.2 Kd(mutant)/Kd(WT); in [3], 6.9 ± 0.2 Kd(mutant)/Kd(WT); in experiment [4] it was 0.9 ± 0.6 Kd(mutant)/Kd(WT); in [5], 1.7 ± 0.6 Kd(mutant)/Kd(WT); in experiment [6], 3.1 ± 1.3 Kd(mutant)/Kd(WT). The binding signal in experiment [7] is 0.9 ± 0.3 Kd(mutant)/Kd(WT); in experiment [8] it was 0.7 ± 0.4 Kd(mutant)/Kd(WT); in experiment [9], 3 ± 0.3 Kd(mutant)/Kd(WT); in [10], 40 ± 15 Kd(mutant)/Kd(WT); in experiment [11], 1.7 ± 0.6 Kd(mutant)/Kd(WT); in experiment [12], 2.5 ± 1.1 Kd(mutant)/Kd(WT). The binding signal in experiment [13] was 7.4 ± 2.5 Kd(mutant)/Kd(WT); in experiment [14], 2.8 ± 0.6 Kd(mutant)/Kd(WT); in [15], 1.3 ± 0.5 Kd(mutant)/Kd(WT); in experiment [16] it was 5.5 ± 1.9 Kd(mutant)/Kd(WT); in experiment [17], 1 ± 0.1 Kd(mutant)/Kd(WT); in experiment [18], 1.8 ± 0.8 Kd(mutant)/Kd(WT). Moreover, the binding signal in [19] was 3.5 ± 1.1 Kd(mutant)/Kd(WT); in experiment [20], 2.6 ± 0.7 Kd(mutant)/Kd(WT); in experiment [21], 2.2 ± 0.9 Kd(mutant)/Kd(WT); in experiment [22] it was 2 ± 0.7 Kd(mutant)/Kd(WT); in [23] it was 1.3 ± 0.5 Kd(mutant)/Kd(WT); in [24], 2 ± 1 Kd(mutant)/Kd(WT).
